# IP6K1 inhibitor = IP6K1 kinase inhibition. Q92551. IP6K1 kinase, ADP-Glo luminescence, 2 h; active compounds read low. activity change, % (series mostly up to about 58 µM). 140,000 compounds, 0.81% hits; in the data active = activity change below about -25%; also: % is scaled to controls: 0 for no effect and ±100 for the full control effect
#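 ADP-Glo luminescence measures ADP made by human IP6K1 during a 2 h RT reaction with ATP/IP6 (mix at 1.3 mM/130 uM); top library doses 57.5 and 19.1 uM final.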
# FLuc inh-1 = Photinus pyralis luciferase inhibition; 76,000 compounds, 2.5% hits; Potency, µM (highest dose often 115 µM), usual class: inhibitors; purified P. pyralis luciferase, luminescence, biochemical; AID 1347043; also: potency is read from the fitted curve at half-maximal effect; % is scaled to controls: 0 for no effect and ±100 for the full control effect; nearly all actives have a fitted effect of over 65% in size
# Target sequence (P08659 whole entry, looked up): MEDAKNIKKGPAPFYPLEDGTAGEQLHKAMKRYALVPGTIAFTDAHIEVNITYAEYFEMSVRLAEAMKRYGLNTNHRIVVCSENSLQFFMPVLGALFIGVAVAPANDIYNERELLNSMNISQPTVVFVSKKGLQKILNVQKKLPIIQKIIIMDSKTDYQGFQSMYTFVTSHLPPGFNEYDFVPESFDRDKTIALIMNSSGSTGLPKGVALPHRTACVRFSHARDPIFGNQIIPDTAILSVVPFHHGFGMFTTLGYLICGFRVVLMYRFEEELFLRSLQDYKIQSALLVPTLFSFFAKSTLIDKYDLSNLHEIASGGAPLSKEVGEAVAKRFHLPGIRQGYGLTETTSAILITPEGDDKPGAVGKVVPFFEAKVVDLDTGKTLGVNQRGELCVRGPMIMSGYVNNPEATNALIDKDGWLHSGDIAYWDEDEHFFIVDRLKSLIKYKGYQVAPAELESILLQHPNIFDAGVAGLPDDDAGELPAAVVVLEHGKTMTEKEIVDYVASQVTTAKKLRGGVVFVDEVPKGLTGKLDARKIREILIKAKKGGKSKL
#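 Biochemical qHTS: compound (6-point titration) added to 10uM D-luciferin plus 10uM ATP in Tris acetate pH 7.5 buffer with Mg, Tween-20 and BSA, then purified enzyme at 10nM; light output imaged.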
# SNCA expr inhib = SNCA gene expression inhibition. HEK-293 SNCA-luciferase knock-in, luminescence, 24 h. Potency, µM (doses to about 57.2 µM), inactives show top-dose activity change, negative = inhibition, actives largely listed as inhibitors. 140,000 compounds, 0.17% hits;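 also: potency is read from the fitted curve at half-maximal effect; plate controls were DMSO cells for no effect and cell-free wells for full effect; nearly all actives have a fitted effect of over 45% in size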
# HEK293 tox = cytotoxic compounds in HEK 293 cells; Potency, µM (series often up to 115 µM), for the others: at the top dose activity change, negative = cytotoxicity, hits mostly inhibitors; HEK 293 viability, ATP luminescence (CellTiter-Glo), 48-72 h; 94,000 compounds, 6.6% hits; AID 1345083; also: potency is read from the fitted curve at half-maximal effect; % is scaled to controls: 0 for no effect and ±100 for the full control effect; nearly all actives have a fitted effect of over 60% in size
#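 Cytotoxicity was scored by loss of ATP-coupled luminescence (CellTiter-Glo) in HEK 293 cells. Compound treatment ran 48 or 72 hr at 37 degree Celsius, 5% CO2, 95% humidity.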
# NIH3T3 tox = cytotoxic compounds in NIH 3T3 cells; NIH 3T3 viability, CellTiter-Glo ATP luminescence, 48-72 h; Potency, µM (doses to about 96.7 µM), for inactives: top-dose activity change, negative = cytotoxicity, actives largely listed as inhibitors; 94,000 compounds, 4.3% hits; AID 1345082; also: potency is read from the fitted curve at half-maximal effect; % is scaled to controls: 0 for no effect and ±100 for the full control effect; nearly all actives have a fitted effect of over 55% in size
#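 Cells were seeded at 400 per well, treated with pin-transferred compound, and kept 48 or 72 hr at 37 °C before CellTiter-Glo addition and luminescence imaging of cellular ATP.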
# HEK293 viab = counter-screen for SNCA expression inhibitors: cell viability. HEK-293-SNCA-luc viability, GF-AFC fluorescence, 24 h. 150,000 compounds, 0.12% hits. Potency, µM (highest dose often 57.1 µM), without a hit: at the highest dose activity change, negative = cytotoxicity, hits mostly cytotoxic;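 also: potency is read from the fitted curve at half-maximal effect; 0% = DMSO-treated cells and -100% = medium-only wells without cells; nearly all actives have a fitted effect of over 30% in size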
#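 HEK-293-SNCA-luc cells (1500/well) plated 24 h, then exposed 24 h to a dilution series; GF-AFC added 30 min at 37C, fluorescence 405/540 nm; normalised to medium-only and DMSO wells, Hill fit.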
# FLuc SDR -ATP = binders stabilizing firefly luciferase, without ATP | shares compounds with FLuc inh-1 | Purified FLuc-C-HiBiT, Nano-Glo HiBiT luminescence, no ATP | Potency, µM (top dose mostly 32.7 µM), inactives show at the highest dose activation (signal gain), actives largely listed as activators | 1,300 compounds, 7.8% hits | AID 1963318; also: potency is read from the fitted curve at half-maximal effect; nearly all actives have a fitted effect of over 55% in size
# FLuc SDR ATP = binders stabilizing firefly luciferase, plus ATP. shares compounds with FLuc inh-1. purified FLuc-C-HiBiT + ATP, HiBiT complementation luminescence. Potency, µM (highest dose often 32.7 µM), for inactives: at the top dose activation (gain of signal), usual class: activators. 1,300 compounds, 8.7% hits. AID 1963319;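 also: signal reports ligand binding via conformational change of the enzyme rather than luciferase catalysis; potency is read from the fitted curve at half-maximal effect; % of control where 0% means no effect; nearly all actives have a fitted effect of over 55% in size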
# FLuc inh-2 = firefly luciferase enzyme inhibition | shares compounds with FLuc inh-1 | purified FLuc-C-HiBiT enzyme, luciferin luminescence | Potency, µM (series often up to 32.7 µM), for the others: at the top dose activity change, negative = inhibition, actives largely listed as inhibitors | 1,300 compounds, 42% hits; also: potency is read from the fitted curve at half-maximal effect; % is scaled to controls: 0 for no effect and ±100 for the full control effect; nearly all actives have a fitted effect of over 70% in size
# The depositor's hits bear a star; i = inactive; ? = inconclusive; . = not tested or not shown; [ ] = another dose, or the depositor's remark. Most compounds without a hit are left out; they make up all but 7.3% or so of the library. Unless noted, calls follow the shape of the dose curve; as a rule, active = well fitted curve in the direction sought with a large enough effect; inconclusive = small, poorly fitted or top-dose-only effect, or another doubt; inactive = no such curve, though single readings can be large; an effect the other way counts as inactive or inconclusive.
SMILES,IP6K1 inhibitor,FLuc inh-1,SNCA expr inhib,HEK293 tox,NIH3T3 tox,HEK293 viab,FLuc SDR -ATP,FLuc SDR ATP,FLuc inh-2
Cc1c(C(=O)NCc2cccc(Br)c2)oc2ccc3c(c12)C(=O)CC(C)(C)O3,10,.,63%,.,.,6%,17%,10%,?
O=C(NCc1ccccc1F)c1nc2sccn2c1-c1cccc(C(F)(F)F)c1,13,.,67%,-9%,-24%,-19%,.,.,.
Cc1ccccc1C(=O)NC1CCN(c2cc(-c3ccc(F)cc3)[nH]n2)C1 (centres undefined),17,i,-17%,?,-20%,2%,.,.,.
COCCNC(=O)C1CCN(C(=O)c2nnn3c2COC(c2ccc(C)cc2)C3)CC1 (centres undefined),3,5.6µM*,144%,9%,i,2%,12%,?,?
O=C(O)c1cccc(-c2noc(-c3ccccc3Cl)n2)c1,.,.,.,.,.,.,2.8µM*,0.0062µM*,0.0035µM*
COc1ccc(C)cc1NC(=O)C1CCN(C(=O)c2ncn3c2COC(c2ccc(F)cc2)C3)CC1 (centres undefined),-15,7.1µM*,10%,-13%,-9%,-9%,12%,?,?
Cc1ccc(-c2cc3c(=O)n(CCNC(=O)C4CCCCC4)ccn3n2)c(C)c1,2,2µM*,7%,?,?,2%,?,?,2.5µM*
Cc1ccc(NC(=O)N2CCC(CCNC(=O)c3ccc(F)cc3)CC2)cc1F,-3,10µM*,121%,?,?,13%,21%,13%,?
O=C(c1ccc2nc(-c3ccc(F)cc3)cn2c1)N1CCC(F)CC1,-4,i,85%,?,-26%,-7%,.,.,.
CC(=O)N1CC(N2C(=O)c3c(c(C)nn3-c3ccccc3)C2C)C1 (centres undefined),20,.,.,-3%[172 µM],?,.,.,.,.
COc1cccc(C(=O)Nc2ccc3nc(SCC(=O)N4CCOCC4)sc3c2)c1,11,.,0%,.,.,?,?,21%,9.9µM*
CC1CCCCN1c1csc2ccc(F)cc2c1=O (centres undefined),-6,.,8%,.,.,-1%,29%,19%,8.8µM*
COc1ccc(C(=O)N2CCn3c(nnc3-c3ccccc3)C2)cc1,2,i,-15%,-3%,-3%,5%,.,.,.
N#Cc1c(-n2ncnc2-c2ccccc2Cl)sc2c1CCCCC2,12,.,39%,.,.,-5%,30%,?,2.2µM*
CCc1cccc(NC(=O)C2CCN(C(=O)c3ncn4c3COC(c3ccccc3)C4)CC2)c1 (centres undefined),11,3.5µM*,110%,-14%,-3%,-3%,13%,1.2µM*,1.8µM*
CCOc1ccc2nc(N(Cc3cccnc3)C(=O)c3cccs3)sc2c1,2,.,159%,.,.,-6%,10%,7%,-19%
CCOCCn1c(=O)[nH]c2cc(C(=O)NCc3noc(CC)n3)ccc21,-11,i,-16%,i,-2%,3%,.,.,.
COCCCNC(=O)N1CCC(C)(c2noc(C3CCOCC3)n2)CC1,12,.,19%,i,-7%,3%,.,.,.
COCc1nn(CC(=O)N2CCc3sccc3C2)c(=O)n1-c1ccccc1,8,i,-11%,-12%,-3%,5%,.,.,.
CC(=O)NC1CCN(Cc2cn(-c3ccc(C)cc3)nc2-c2cccc(C)c2)C1 (centres undefined),-13,13µM*,35%,?,?,-16%,15%,9%,?
COc1ccc(CC(=O)Nc2ccc(-c3nc4ccccc4s3)cc2Cl)cc1OC,9,.,32%,.,.,15%,15%,11%,-19%
O=C(c1[nH]ncc1Cl)N1CCOC(Cc2cccc(C(F)(F)F)c2)C1 (centres undefined),-3,13µM*,24%,?,-29%,-1%,13%,12%,-15%
C[S+](=O)([O-])CCn1ncc2cc(OCc3cccc(-c4ccccc4O)c3)ccc21,-23,4µM*,-12%[87.6 µM],35µM*,?,?,19%[49.3 µM],16%[49.3 µM],14µM*
O=C(NCCOc1ccccc1)c1cnc2n1CCN(Cc1ccccc1O)CC2,-9,i,?,?,-25%[138 µM],-10%[87.6 µM],.,.,.
COc1cccc(Nc2cc(-c3ccccc3)nc(C)n2)c1,-17,.,189%,.,.,-2%,.,.,.
SMILES,IP6K1 inhibitor,FLuc inh-1,SNCA expr inhib,HEK293 tox,NIH3T3 tox,HEK293 viab,FLuc SDR -ATP,FLuc SDR ATP,FLuc inh-2
COCC(=O)N1CCCC(C(=O)N2CCCC(c3nc4ccncc4[nH]3)C2)C1 (centres undefined),3,.,-7%,2%,-2%,-12%,.,.,.
CC(C)c1nc2c(c(-c3ccc(O)cc3)n1)CN(Cc1ccccc1)CC2,-7,i,0%,?,-26%,-9%,11%,7%,-5%
Oc1ccc(-c2nc3ccccn3c2Nc2ccc3c(c2)OCCO3)cc1,-10,.,?,.,.,?,21%,17%,?
O=C(O)c1ccc(CN2Cc3[nH]cnc3C[C@H]2c2nc(-c3ccncc3)no2)cc1,-1,i,65%[87.6 µM],-14%[172 µM],-3%[174 µM],5%[87.6 µM],.,.,.
CC(C)CN1C(=O)c2ccccc2C(C(=O)Nc2ccc(C(N)=O)cc2)C12CCCCC2 (centres undefined),7,i,-14%,?,-27%,-10%,.,.,.
CC(C)N1CCC(OCCCNC(=O)C2Cn3cccc3C(=O)N2C)CC1 (centres undefined),-16,.,11%,-24%,-30%,-12%,.,.,.
CCCCOc1nc(N)c2[nH]c(=O)n(Cc3cccc(CC(=O)OC)c3)c2n1,.,.,.,.,.,.,11%,7%,2%
CC(C)(C)n1nnnc1C1CC2(CCOCC2)C(=O)N1Cc1ccccc1F (centres undefined),-4,i,39%,i,-7%,-3%,.,.,.

# From PubChem
